Bioassay records as filed in PubChem.
Pol eta inh: DNA polymerase eta (human) inhibition; Q9Y253; recombinant Pol eta, fluorescent DNA replication assay; Potency, µM (series often up to 114 µM), hits mostly inhibitors; hit rate 1.2% among 390,000
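Pol eta at 10 nM preincubated with compounds 15 min at room temperature; reaction started with fluorescent substrate (50 nM final) and read kinetically at 0 and 10 min.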
TDP1 inh: blocks human tyrosyl-DNA phosphodiesterase 1; Q9NUW8; recombinant TDP1, AlphaScreen DNA substrate cleavage; Potency, µM (titrated, usually from 130 µM), most hits filed as inhibitors; hit rate 0.28% among 350,000; AID 485290; also: nearly all actives have a fitted effect of over 40% in size
Target sequence (Q9NUW8 whole entry, looked up): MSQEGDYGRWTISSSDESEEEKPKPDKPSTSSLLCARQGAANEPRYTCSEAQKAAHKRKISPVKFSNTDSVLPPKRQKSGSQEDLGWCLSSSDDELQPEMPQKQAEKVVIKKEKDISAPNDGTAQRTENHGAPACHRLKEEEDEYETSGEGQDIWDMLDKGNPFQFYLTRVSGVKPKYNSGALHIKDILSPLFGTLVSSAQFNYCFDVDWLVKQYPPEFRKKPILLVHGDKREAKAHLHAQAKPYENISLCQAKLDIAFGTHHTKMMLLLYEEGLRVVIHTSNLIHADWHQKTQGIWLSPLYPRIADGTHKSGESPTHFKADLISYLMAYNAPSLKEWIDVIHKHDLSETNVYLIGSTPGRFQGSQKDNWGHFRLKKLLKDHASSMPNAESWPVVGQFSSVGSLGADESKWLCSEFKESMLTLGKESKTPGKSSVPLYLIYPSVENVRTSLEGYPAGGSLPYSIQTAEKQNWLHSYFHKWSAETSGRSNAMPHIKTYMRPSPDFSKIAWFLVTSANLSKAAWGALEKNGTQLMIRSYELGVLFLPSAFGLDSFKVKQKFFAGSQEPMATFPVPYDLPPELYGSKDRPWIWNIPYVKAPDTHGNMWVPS
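Recombinant E. coli-expressed Tdp1 (1 nM) preincubated with compound 15 min at RT, then 5'-biotin/3'-phosphotyrosine-FITC DNA substrate (15 nM) added for 5 min. AlphaScreen beads (10 ug/ml) added, 10 min RT; tyrosine-FITC cleavage read as signal loss.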
FEN1 inhibitor: human FEN1 inhibition; hit rate 0.35% among 390,000; Potency, µM (doses to about 114 µM), usual class: inhibitors; Recombinant FEN1 flap cleavage, fluorescence, 15 min; also: nearly all actives have a fitted effect of over 65% in size
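Quantitative HTS format: each compound was titrated, incubated with 10 nM nuclease for 15 min at room temperature, then challenged with flap substrate at 50 nM final. Signal change over 15 min gave concentration–effect curves.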
Pol kappa inh: blocks human DNA polymerase kappa activity. Potency, µM (doses to about 107 µM), usual class: inhibitors. Q9UBT6. AID 588579. hit rate 0.53% among 400,000. purified Pol kappa, fluorescent DNA synthesis assay, 10 min
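Inhibition of 10 nM Pol kappa is measured by a fluorescent read-out at 0 and 10 min following addition of 50 nM substrate (final), with a 15-min room-temperature compound preincubation.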
Pol beta inh: blocks human DNA polymerase beta activity; Potency, µM (highest dose often 114 µM), usual class: inhibitors; Pol beta primer extension/strand displacement, fluorescence kinetic; hit rate 1.3% among 340,000
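Pol beta (10 nM) and compounds were preincubated 15 min at room temperature, then 50 nM substrate (final) started primer extension/strand displacement. Reads were taken at 0 and 10 min; concentration-response data were fitted to a four-parameter Hill equation.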
POLI inh: DNA polymerase iota (human) inhibition; Q9UNA4; Pol iota fluorescent replication assay, 10 min; Potency, µM (titrated, usually from 115 µM), most hits filed as inhibitors; hit rate 1% among 390,000; AID 588590
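Pol iota at 10 nM preincubated 15 min with compounds at room temperature; reaction started with fluorescent substrate, 50 nM final. Fluorescence read kinetically at 0 and 10 min; buffer-only wells as negative control.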
Hits are given with their value; – = inactive; ? = inconclusive; · = no result given; ! = a repeat was not active; [ ] = remark or other dose. Most compounds without a hit are left out; they make up all but 2.4% or so of the library. Calls follow the shape of the dose curve; as a rule, active = well fitted curve in the direction sought with a large enough effect; inconclusive = small, poorly fitted or top-dose-only effect, or another doubt; inactive = no such curve, though single readings can be large; an effect the other way counts as inactive or inconclusive.

SMILES	Pol eta inh	TDP1 inh	FEN1 inhibitor	Pol kappa inh	Pol beta inh	POLI inh
O=C1NC(=O)N(c2ccc3c(c2)OCO3)C(=O)/C1=C\c1ccc(-c2ccccc2C(=O)O)o1	10µM	11µM	?	79µM	10µM	20µM
CCOC(=O)c1c(-n2c(C)cc(C=C3C(=O)NC(=S)NC3=O)c2C)sc2c1CCCC2	28µM	–	?	?	22µM	?
O=C1c2ccccc2C(=O)c2ccccc21	·	–	·	–	·	·
NC(=O)[C@H](Cc1ccccc1)NC(=O)[C@H](Cc1c[nH]c2ccccc12)NC(=O)[C@@H]1CCCN1C(=O)[C@@H](N)Cc1ccc(O)cc1	·	–	·	–	·	·
Cc1ccc(N2C(=O)/C(=C/N3CCN(C(=O)c4ccco4)CC3)C(=O)NC2=S)cc1C	–	–	–	–	–	18µM
COc1ccccc1N1C(=O)NC(=O)/C(=C\c2cnn(-c3ccccc3)c2)C1=O	40µM	–	–	–	25µM	18µM
O=C(Nc1cccc(C(=O)Nc2cc(C(=O)Nc3ccc([S+](=O)([O-])[O-])c4cc([S+](=O)([O-])[O-])cc(SOOO)c34)ccc2F)c1)Nc1cccc(C(=O)Nc2cc(C(=O)Nc3ccc([S+](=O)([O-])[O-])c4cc([S+](=O)([O-])[O-])cc([S+](=O)([O-])[O-])c34)ccc2F)c1	·	2.2µM	·	0.06µM	·	·
COc1ccc(N2C(=O)/C(=C/c3ccc(N(C)C)o3)C(=O)NC2=S)cc1	–	·	–	–	–	?
NC(N)=N/N=C/c1cn(-c2ccccc2)nc1-c1cccs1	–	–	–	–	28µM	–
CCOC(=O)c1c(C)[nH]c(C)c1S(=O)(=O)N1CCC(C(=O)N2CCN(c3cccc(Cl)c3)CC2)CC1	–	–	–	–	–	–
COc1ccc(C=C(C(=O)O)c2ccc(OC)cc2)cc1	–	·	–	–	·	–
CC1=C(C(=O)O)N2C(=O)C(NC(=O)c3nn(C)cc3[N+](=O)[O-])C2SC1 (stereo not drawn)	–	–	–	–	–	?
CC(=O)OCC1=C(C(=O)O)N2C(=O)[C@@H](NC(=O)CCC[C@@H](N)C(=O)O)[C@H]2SC1	·	·	–	–	·	·
COc1ccccc1-c1nc2c(c(SCc3cccc(Cl)c3)n1)Cc1c(CO)cnc(C)c1O2	–	–	–	–	–	–
CC(=O)OCC1=C(C(=O)O)N2C(=O)C(NC(=O)CCCC(N)C(=O)O)C2SC1 (stereo not drawn)	·	25µM	·	?	·	·
Cc1csc2nc(COC(=O)c3ccccc3NC(=O)c3ccc(F)cc3)cc(=O)n12	–	–	–	–	–	–
CC1=C2C3OC(=O)C(C)C3CC[C@@]2(C)C=CC1=O (stereo partly drawn)	–	14µM!	–	–	–	–
CCn1cc(C=C2C(=O)NC(=O)NC2=O)c2ccccc21	–	·	–	–	?	20µM
CCCNC(=O)c1c(N)n(CC2CCCO2)c2nc3ccccc3nc12 (stereo not drawn)	–	–	?	–	–	–
CC(C)OCCCNC(=O)c1c(N)n(CC2CCCO2)c2nc3ccccc3nc12 (stereo not drawn)	–	·	–	–	?	7.1µM
C/C1=C\[C@@H](C)C/C=C/[C@H]2[C@@H]3O[C@]3(C)[C@@H](C)[C@H]3[C@H](Cc4c[nH]c5ccccc45)NC(=O)[C@]32C(=O)/C=C/C(=O)[C@@H]1O	?	–	–	?	22µM	?
COc1cc(/C=C/[N+](=O)[O-])ccc1O	–	–	?	–	–	32µM
Nc1c(C(=O)NCc2ccco2)c2nc3ccccc3nc2n1Cc1ccc(F)cc1	–	–	–	–	–	–
C=CCN(CC(=O)c1sc(C(=O)OCC)nc1C)c1cccc(Br)c1	–	·	–	–	·	–
Cc1cc(I)ccc1Nc1c(C(=O)NOCC2CC2)cc(F)c(F)c1F	·	–	·	?	·	·
SMILES	Pol eta inh	TDP1 inh	FEN1 inhibitor	Pol kappa inh	Pol beta inh	POLI inh
CN(C)C1C(=O)C(C(N)=O)=C(O)[C@@]2(O)C(=O)C3=C(O)c4c(O)cccc4[C@](C)(O)C3C(O)C12 (stereo partly drawn)	·	·	·	2.8µM	·	·
CCOc1cc(/C=C2/C(=O)NC(=O)N(c3ccc(CC)cc3)C2=O)ccc1OC(=O)c1cccs1	45µM	–	–	–	–	–
CC(C)=CCCC1(C)C=Cc2c(O)c3c(c(CC=C(C)C)c2O1)OC12C(=CC4CC1C(C)(C)OC2(C/C=C(/C)C(=O)O)C4=O)C3=O (stereo not drawn)	·	–	·	22µM	·	·
CC1Cc2ccccc2N1C(=O)COC(=O)c1ccc(Cl)nc1 (stereo not drawn)	–	–	–	–	–	–
Cc1cccc(N2C(=O)/C(=C/N3CCN(C(=O)c4ccco4)CC3)C(=O)NC2=S)c1	–	–	–	–	–	–
CCOc1ccc2nc(N=Nc3c(O)[nH]c(=S)[nH]c3=O)sc2c1	?	–	?	–	–	–
CC1=C(O)C(=O)C=C2C1=CC=C1[C@]2(C)CC[C@@]2(C)C3C[C@](C)(C(=O)O)CC[C@@]3(C)CC[C@@]12C (stereo partly drawn)	·	–	·	?	·	·
O=C1NC(=O)N(CCc2ccc(F)cc2)C(=O)/C1=C/c1cccs1	–	–	–	–	?	22µM
CC[C@H](C)/C=C(C)/C=C/C1=CC2=C(Cl)C(=O)[C@](C)(OC(C)=O)C(=O)C2=CO1	20µM	–	?	79µM	·	50µM
COc1ccc(Cn2c(N)c(C(=O)NCc3ccco3)c3nc4ccccc4nc32)cc1	?	–	–	–	56µM	?
CC1=CC2/C=C(\C)CCC(O)C(O)/C=C/C(=O)C23C(=O)NC(CC(C)C)C3C1C (stereo not drawn)	–	–	–	–	–	–
CC(=O)O[C@H]1C(=O)[C@@]2(C)C([C@H](OC(=O)c3ccccc3)[C@]3(O)C[C@H](OC(=O)[C@H](O)[C@@H](NC(=O)c4ccccc4)c4ccccc4)C(C)=C1C3(C)C)[C@]1(OC(C)=O)CO[C@@H]1C[C@@H]2OC(=O)[C@H](C)NC(=O)c1ccc(-c2c3ccc(=O)cc-3oc3cc(O)ccc23)c(C(=O)O)c1 (stereo partly drawn)	·	–[21 µM]	·	4.7µM	·	·
CCCCCCCCCCCCCCCC[n+]1ccccc1	–	–	79µM	–	·	–
NC(N)=Nc1ccc2[nH]c3c(c2c1)C[C@@]1(O)[C@H]2Cc4ccc(O)c5c4[C@@]1(CCN2CC1CC1)[C@H]3O5	–	–	50µM	–	–	?
CN(C)[C@@H]1C(=O)C(C(N)=O)=C(O)[C@@]2(O)C(=O)C3=C(O)c4c(O)ccc(Cl)c4[C@@](C)(O)[C@H]3C[C@@H]12	–	·	?	–	–	–
